Laboratory results taken from PubChem BioAssay AID778 (Sanford-Burnham Center for Chemical Genomics, 2007).
In all, about 96,000 compounds went through this assay and about 20,000 (21%) were called active.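 Rule for the calls: active = CYP2C19 inhibition above a set limit at 5 µM in the primary screen (cut at about 50% in these data); inactive = the rest.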 A selection follows.

target: Cytochrome P450 2C19 (Homo sapiens) (UniProt P33261); test: blockers of cytochrome P450 2C19 activity – biochemical, luminescence, ADME assay, primary screen (AID 778); conditions: CYP2C19 Supersomes, luciferin-H EGE luminescence, 30 min; at 5 µM; stronger effect = higher value;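 note: plate controls were negative control wells for no effect and 2.5 mM tranylcypromine positive control for full effect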
Sequence (P33261 whole entry, looked up): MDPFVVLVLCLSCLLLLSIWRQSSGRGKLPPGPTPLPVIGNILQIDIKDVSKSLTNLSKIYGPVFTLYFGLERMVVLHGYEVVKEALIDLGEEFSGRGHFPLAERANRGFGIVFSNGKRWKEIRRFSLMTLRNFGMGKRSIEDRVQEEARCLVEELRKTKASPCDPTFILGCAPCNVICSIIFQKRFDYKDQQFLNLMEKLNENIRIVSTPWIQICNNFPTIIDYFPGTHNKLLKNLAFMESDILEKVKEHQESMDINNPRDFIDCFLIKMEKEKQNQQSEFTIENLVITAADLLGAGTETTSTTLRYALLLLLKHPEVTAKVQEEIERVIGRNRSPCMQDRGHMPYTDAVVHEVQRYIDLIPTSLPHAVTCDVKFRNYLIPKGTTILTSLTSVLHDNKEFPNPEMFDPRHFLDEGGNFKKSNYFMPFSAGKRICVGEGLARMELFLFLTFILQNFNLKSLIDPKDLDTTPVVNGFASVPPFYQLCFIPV

inhibition, active:
COc1ccccc1-n1nnnc1S(=O)(=O)Cc1ccc(Cl)cc1 58.4%
O=C(c1cccs1)N1CCCC(c2nc(-c3ccc(F)cc3)no2)C1 (stereo not given) 64%
Cc1cc(C)c(C)c(S(=O)(=O)Nc2ccc(O)cc2)c1C 50.9%
COCCCN1C(=O)c2ccc(C(=O)Nc3ccc(OC)cc3OC)cc2C1=O 61.8%
Cc1noc(C)c1S(=O)(=O)N1CCCC(C(=O)Nc2nccs2)C1 (stereo not given) 78.8%
CCOc1cc(C)c(Cl)cc1S(=O)(=O)n1nnc2ccccc21 66.1%
COC(=O)c1ccc(NC(=O)c2ccco2)cc1 53.1%
COc1ccc2[nH]cc(/C=C(/C#N)S(=O)(=O)c3ccccc3)c2c1 99.8%
CCCC(C(=O)NCc1ccco1)N(C(=O)CNS(=O)(=O)c1ccccc1)C1CCCC1 (stereo not given) 78.3%
CC1=C(C(=O)OCc2ccccc2)C(c2ccco2)n2ncnc2N1 (stereo not given) 90.2%
c1ccc(-c2nnc(SCc3nc4ccccc4[nH]3)o2)cc1 95.2%
CCCn1c(C(O)c2cc(OC)ccc2OC)nc2ccccc21 (stereo not given) 74.3%
CCc1ccccc1NC1c2ccccc2C(=O)N1c1cccnc1 (stereo not given) 81.5%
COC(=O)c1c(NC(=O)CSc2nncs2)sc2c1CCCCC2 82.9%
COc1ccccc1N1CCN(C(=O)c2c(-c3c(Cl)cccc3Cl)noc2C)CC1 78.9%
O=C1c2ccccc2C(O)N1Cc1ccccc1 (stereo not given) 60.9%
COc1cc(Cl)c(C)cc1NC(=O)CSc1nnc(-c2cccnc2)n1Cc1ccco1 60.5%
CCC1=C(C(=O)OC)C(c2cc(OC)ccc2OC)C(C#N)=C(N)O1 (stereo not given) 54.8%
COc1ccccc1CNC(=O)c1ccc(SC)cc1OC 78.9%

inhibition, inactive:
CCC1(C)N(O)C(C)(C)C(c2ccc(OC)cc2)=[N+]1[O-] (stereo not given) -7.3%
O=C(CCc1ccccc1)Nc1ccc(NC(=O)C2CC2)nc1 18.9%
CCOC(=O)CC1=CC(=O)Nc2ccccc2N1 12.4%
O=C(Nc1nnc(SCc2ccccc2)s1)c1ccco1 2.5%
CCc1cccc2c(C=C(C#N)C#N)cn(CC(=O)N3CCCCC3)c12 -0.7%
CCC(C)NC(=O)c1c(N)n(/N=C/c2cccs2)c2nc3ccccc3nc12 (stereo not given) 13.8%
Nc1c(C(=O)NCc2ccccc2)sc2nc3c(cc12)C(=O)CCC3 -16.5%
Cc1nnc(NC(=O)Nc2ccc(Cl)c(Cl)c2)s1 -9.1%
CCOc1[nH]n(-c2ccc(Cl)cc2)c(=O)c1C=Nc1ccc(O)cc1 13.5%
COc1ccc(Cc2nnc(SC)[nH]c2=O)cc1 -4.5%
CCn1cc(C(=O)N2CCN(Cc3ccc4c(c3)OCO4)CC2)c2cc(OC)c(OC)cc2c1=O 29.5%
CCOc1ccc(CCNC(=O)C2CCN(c3ccc(N4CCOCC4)nn3)CC2)cc1OCC 13.9%
COc1ccc(NC(=O)c2sccc2SCC#N)cc1 24.1%
O=C(NCN1CCN(CCO)CC1)c1cnccn1 -8.6%
O=CN1CCN(C2CC(=O)N(c3ccc4c(c3)OCO4)C2=O)CC1 (stereo not given) -12%
CC(Oc1ccc(-c2ccccc2)c(F)c1)c1ccn(S(=O)(=O)c2cccc3ccccc23)n1 (stereo not given) 25%
OCCNCCCCOc1ccccc1F -2.2%
Cc1[nH]n(-c2cccc(Cl)c2)c(=O)c1/C=N/n1c(C)nc2ccccc2c1=O 20.6%
COc1ccccc1C1/C(=C(/O)c2ccc(OC(C)C)cc2)C(=O)C(=O)N1c1cc(C)on1 (stereo not given) -7.6%
CCOC(=O)Nc1ccc2c(c1)N(C(=O)CN1CCN3CCCC3C1)c1ccccc1CC2 (stereo not given) 18.2%
OC1CN=C2Sc3ccccc3N2C1 (stereo not given) -7.4%
CCN(CC)CCNC(=O)C1c2ccccc2C(=O)N(C)C1c1cn(C)c2ccccc12 (stereo not given) -5.9%
CC(C)c1nc2ccc(C(=O)O)cc2[nH]1 12.1%
CC1=C(C)CC(C(=O)NNC(=O)c2ccccc2O)C(C(=O)O)C1 (stereo not given) -7.2%
COc1ccc(N(Cc2cc3cc(OC)ccc3[nH]c2=O)S(C)(=O)=O)cc1 18.7%
Cn1c(=NC(=O)c2cnccn2)sc2ccccc21 -2.4%
COc1ccc(Nc2nc(-c3ccccc3)cs2)cc1 35.2%
CCn1nc(NC(=O)c2ccco2)c2cc3ccc(C)cc3nc21 7.9%
Nn1c(SCC(=O)NC(=O)NC2CCCC2)nnc1-c1ccccc1F 27.9%
C#CCN1CC(C)/C(=N/O)CC1C (stereo not given) -17%
CCOC(=O)c1c(-c2ccc(C)cc2C)csc1NC(=O)CSc1nnnn1C 27.2%
C=CCn1c2ccccc2c2nnc(SC(CC)C(=O)Nc3nc(C)c(C(=O)OCC)s3)nc21 (stereo not given) 48.6%
Cc1c(C(=O)NCC2CCCO2)sc2nc(-c3ccccc3)cn12 (stereo not given) 27.4%
Cn1c(=NC(=O)C2CC2)sc2cc(F)cc(F)c21 13.8%
CCCCc1nc2c(=O)[nH]c3ccccc3c2o1 -9.6%
COc1cc2[nH]c(=O)n(CCC(=O)NC3CCN(Cc4ccccc4)CC3)c(=O)c2cc1OC -19%
CCN(CC)C(=O)CSc1nnc(CNc2ccc(F)cc2)n1Cc1ccco1 -8.4%
COc1ccc(N2C(=O)C3CCCN3C2c2cc(OC)c(OC)cc2OC)cc1 (stereo not given) -12.2%
Cn1c(C(=O)NCCCN2CCCCC2)cc2sccc21 5.3%
O=C(Nc1cc2c3c(c1)C1CCCC1CN3CC1CCCC21)c1ccc([N+](=O)[O-])cc1 (stereo not given) 28.2%
CCCc1cc(=O)oc2c(C)c(O)c(CN3CCCCC3)cc12 44.5%
CCC(CC)C(=O)Nc1cccc(C(=O)N2CCCC2)c1 15.4%
CCC1CCCCN1CCNS(=O)(=O)c1ccc2c(c1)CCN2C(C)=O (stereo not given) -3.7%
O=C(/C(=N\O)n1cncn1)c1ccc(Br)cc1Br 33.6%
FC(F)(F)COc1nc(N2CCCCC2)nc(N2CCNCC2)n1 -9.3%
CCC(C)NC(=O)C1CCC(=O)N1Cc1ccc(C)cc1 (stereo not given) 28.1%
COc1ccc(C(=O)Nc2ccc(S(=O)(=O)Nc3onc(C)c3C)cc2)cc1OC 15.5%
CCCNC(=O)NCc1ccc(N2CCCC2=O)cc1 3.6%
OCCCN1c2ccccc2Nc2nnc(-c3ccccc3)cc21 39.5%
N#CCCN1CCN(S(=O)(=O)c2ccc(S(=O)(=O)NC3CCCCC3)cc2)CC1 13.3%
CN(Cc1ccccc1)C(=O)CCNC(=O)Cn1cnc2ccccc2c1=O -11.7%
CCCOC(=O)c1[nH]c2c(c1C)C(=O)CC(c1cccs1)C2 (stereo not given) 39.9%
CCCCNC(=O)OC(C)CNC(=O)OC (stereo not given) 2.3%
O=C(C(c1ccccc1)c1ccccc1)N1CCN(CC(O)COc2ccccc2)CC1 (stereo not given) 41.9%
O=C(COc1cc(Cl)c(Cl)cc1Cl)NC(=O)NC1CCCC1 -6.2%
Cc1ccc(C)c(NC(=O)CSc2nnc(Cc3cccn3C)n2-c2ccc(F)cc2)c1 15.6%
c1ccc(CCn2nnnc2CN2CCN(C3CCCC3)CC2)cc1 -12%
COc1ccc(CNC(=O)C2CCC(CNc3c(N4CCOCC4)c(=O)c3=O)CC2)cc1 (stereo not given) -12.8%
Cc1cccc(NC(=O)COc2ccc(Br)cc2C)n1 5%
CCn1c(COc2ccccc2)nnc1SCC(=O)Nc1ccc2c(c1)OCCO2 18.3%
Cn1c(=O)[nH]c(=O)c2c1nc(N1CCN(CCO)CC1)n2CCSc1nc2ccccc2s1 -15.3%
O=C(OCC(=O)c1cccs1)C1=COCCO1 2.6%
CCC1CCCCN1CCCNC(=O)Cn1nc(-c2ccccc2)ccc1=O (stereo not given) -1.3%
Cc1ccccc1/[N+]([O-])=C/c1ccncc1 42.4%
CC1CCN(CC(=O)c2c[nH]c3ccccc23)CC1 12.2%
COc1ccccc1N1CCN(C(=O)c2ccc(S(=O)(=O)N3CCCCC3)cc2)CC1 28.3%
CC(C)[C@H](NC(=O)Nc1ccc(S(N)(=O)=O)cc1)C(=O)O -1.3%
COc1ccc(N(CC(=O)N/N=C/c2cccc3c2OCCO3)S(=O)(=O)c2ccc(NC(C)=O)cc2)cc1 33.4%
O=C(CCc1ccccc1)Nc1cccc(-c2nnc(-c3ccco3)o2)c1 18.2%
c1ccc(-c2cn3c(n2)CCc2ccc4cccnc4c2-3)cc1 15.9%
CC(=O)NC1=NC(=O)CS1 6%
COc1cccc2c1OCC(C(=O)NCc1ccc(Cl)cc1Cl)=C2 28.2%
CC(C)CNC(=O)COC(=O)/C=C/c1ccccc1[N+](=O)[O-] 2.4%
CCCCN(CCCC)C(=O)CCS(=O)(=O)c1ccc2c(c1)n(C)c(=O)c(=O)n2C 3.1%
CC(C)c1ccc(Nc2ncccc2C#N)cc1 22.2%
O=C(CN1CCN(c2ccccn2)CC1)NC1CCCCC1 6.6%
